# Laboratory results published in the supplement of paper PMC11732987, “Enantioselective OTUD7B fragment discovery through chemoproteomics screening and high-throughput optimisation” (Communications Chemistry, 2025).
# A number with no mark means an inactive call.
# Experiments:
# Assay in all cases: log2 ratio of Biotin-Ahx-Ub-VS probe labelling (fragment/DMSO); higher = less target engagement (more negative = stronger competition), active = hit call of the paper (q ≤ 0.05, log2 ratio ≤ -1)
# Conditions in all cases: compound concentration: 200 uM; treatment time: 3 h
# USP16 = USP16 (UniProt Q9Y5T5)
# Chain of USP16 (Q9Y5T5 whole entry, looked up, the tested form may be a part): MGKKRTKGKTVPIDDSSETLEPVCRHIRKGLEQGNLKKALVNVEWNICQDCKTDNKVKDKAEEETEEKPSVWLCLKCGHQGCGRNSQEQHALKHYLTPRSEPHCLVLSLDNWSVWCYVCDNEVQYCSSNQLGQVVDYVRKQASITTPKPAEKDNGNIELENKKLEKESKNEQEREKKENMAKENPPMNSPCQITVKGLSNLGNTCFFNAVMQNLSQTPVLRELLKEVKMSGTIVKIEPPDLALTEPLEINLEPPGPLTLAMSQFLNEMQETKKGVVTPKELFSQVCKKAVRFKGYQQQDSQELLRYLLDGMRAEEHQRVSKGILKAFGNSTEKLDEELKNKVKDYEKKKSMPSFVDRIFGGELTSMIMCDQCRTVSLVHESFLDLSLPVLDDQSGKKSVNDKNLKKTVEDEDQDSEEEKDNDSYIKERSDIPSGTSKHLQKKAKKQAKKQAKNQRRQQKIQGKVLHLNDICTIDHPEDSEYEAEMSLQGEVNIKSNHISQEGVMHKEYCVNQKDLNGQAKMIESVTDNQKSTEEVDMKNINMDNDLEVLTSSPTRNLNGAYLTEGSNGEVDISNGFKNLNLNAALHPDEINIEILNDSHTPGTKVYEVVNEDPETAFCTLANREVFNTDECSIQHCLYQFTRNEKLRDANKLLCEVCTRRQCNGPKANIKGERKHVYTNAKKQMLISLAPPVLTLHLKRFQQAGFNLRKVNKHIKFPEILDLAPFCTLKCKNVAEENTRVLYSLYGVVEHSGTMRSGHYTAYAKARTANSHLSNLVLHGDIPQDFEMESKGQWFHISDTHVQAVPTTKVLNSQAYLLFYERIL
# Summary of the method: (§1)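 Labelling with Biotin-Ahx-Ub-VS (0.5 µM final, 1 h) followed a 3 h triplicate treatment of HEK293T lysate (495 µg per sample, Tris/CHAPS/IGEPAL buffer with protease inhibitors) with fragment at 200 µM or vehicle. Labelled DUBs were NeutrAvidin-enriched, digested with LysC and trypsin, and run by diaPASEF LC-MS/MS. The values, average log2 fragment/vehicle ratios by unpaired t-test, come from global-median-normalised Spectronaut label-free quantities. Proteins with ≥2 unique peptides were used.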
# USP19 = molecular target: T1, USP19 (UniProt O94966)
# T1 sequence (whole entry): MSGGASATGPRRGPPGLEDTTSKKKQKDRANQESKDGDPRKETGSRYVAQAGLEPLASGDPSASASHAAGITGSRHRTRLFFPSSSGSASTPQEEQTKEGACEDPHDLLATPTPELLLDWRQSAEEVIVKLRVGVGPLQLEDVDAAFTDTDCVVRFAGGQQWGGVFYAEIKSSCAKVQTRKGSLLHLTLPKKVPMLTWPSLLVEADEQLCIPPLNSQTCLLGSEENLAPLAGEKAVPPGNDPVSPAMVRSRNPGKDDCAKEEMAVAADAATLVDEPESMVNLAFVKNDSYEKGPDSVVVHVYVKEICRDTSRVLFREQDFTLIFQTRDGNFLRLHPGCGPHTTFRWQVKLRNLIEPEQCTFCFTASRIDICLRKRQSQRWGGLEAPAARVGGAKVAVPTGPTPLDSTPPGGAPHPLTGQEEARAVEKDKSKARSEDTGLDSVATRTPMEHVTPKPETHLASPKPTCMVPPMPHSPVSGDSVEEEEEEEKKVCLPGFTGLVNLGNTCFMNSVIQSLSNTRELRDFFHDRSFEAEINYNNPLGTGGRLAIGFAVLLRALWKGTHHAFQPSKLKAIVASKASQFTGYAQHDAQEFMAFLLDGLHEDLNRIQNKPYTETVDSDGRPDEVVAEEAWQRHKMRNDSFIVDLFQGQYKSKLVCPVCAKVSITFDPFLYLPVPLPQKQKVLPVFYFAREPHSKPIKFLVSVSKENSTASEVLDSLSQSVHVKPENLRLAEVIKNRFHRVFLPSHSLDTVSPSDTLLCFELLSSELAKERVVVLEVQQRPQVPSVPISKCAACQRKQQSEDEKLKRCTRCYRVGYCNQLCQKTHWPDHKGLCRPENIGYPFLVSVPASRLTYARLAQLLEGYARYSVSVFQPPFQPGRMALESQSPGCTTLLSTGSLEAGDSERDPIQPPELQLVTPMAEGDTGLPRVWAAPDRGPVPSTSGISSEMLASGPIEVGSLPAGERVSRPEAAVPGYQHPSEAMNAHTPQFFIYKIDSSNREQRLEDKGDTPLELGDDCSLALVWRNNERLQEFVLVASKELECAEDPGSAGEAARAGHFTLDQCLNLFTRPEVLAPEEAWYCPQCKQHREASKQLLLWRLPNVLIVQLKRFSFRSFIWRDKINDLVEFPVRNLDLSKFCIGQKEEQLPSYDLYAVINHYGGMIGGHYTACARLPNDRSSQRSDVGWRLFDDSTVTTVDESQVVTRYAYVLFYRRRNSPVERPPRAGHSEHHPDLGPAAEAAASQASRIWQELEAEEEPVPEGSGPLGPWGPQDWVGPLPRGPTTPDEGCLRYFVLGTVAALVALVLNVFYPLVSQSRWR
# Summary of the method: as §1
# USP24 = USP24 (UniProt Q9UPU5)
# Chain of USP24 (Q9UPU5 whole entry): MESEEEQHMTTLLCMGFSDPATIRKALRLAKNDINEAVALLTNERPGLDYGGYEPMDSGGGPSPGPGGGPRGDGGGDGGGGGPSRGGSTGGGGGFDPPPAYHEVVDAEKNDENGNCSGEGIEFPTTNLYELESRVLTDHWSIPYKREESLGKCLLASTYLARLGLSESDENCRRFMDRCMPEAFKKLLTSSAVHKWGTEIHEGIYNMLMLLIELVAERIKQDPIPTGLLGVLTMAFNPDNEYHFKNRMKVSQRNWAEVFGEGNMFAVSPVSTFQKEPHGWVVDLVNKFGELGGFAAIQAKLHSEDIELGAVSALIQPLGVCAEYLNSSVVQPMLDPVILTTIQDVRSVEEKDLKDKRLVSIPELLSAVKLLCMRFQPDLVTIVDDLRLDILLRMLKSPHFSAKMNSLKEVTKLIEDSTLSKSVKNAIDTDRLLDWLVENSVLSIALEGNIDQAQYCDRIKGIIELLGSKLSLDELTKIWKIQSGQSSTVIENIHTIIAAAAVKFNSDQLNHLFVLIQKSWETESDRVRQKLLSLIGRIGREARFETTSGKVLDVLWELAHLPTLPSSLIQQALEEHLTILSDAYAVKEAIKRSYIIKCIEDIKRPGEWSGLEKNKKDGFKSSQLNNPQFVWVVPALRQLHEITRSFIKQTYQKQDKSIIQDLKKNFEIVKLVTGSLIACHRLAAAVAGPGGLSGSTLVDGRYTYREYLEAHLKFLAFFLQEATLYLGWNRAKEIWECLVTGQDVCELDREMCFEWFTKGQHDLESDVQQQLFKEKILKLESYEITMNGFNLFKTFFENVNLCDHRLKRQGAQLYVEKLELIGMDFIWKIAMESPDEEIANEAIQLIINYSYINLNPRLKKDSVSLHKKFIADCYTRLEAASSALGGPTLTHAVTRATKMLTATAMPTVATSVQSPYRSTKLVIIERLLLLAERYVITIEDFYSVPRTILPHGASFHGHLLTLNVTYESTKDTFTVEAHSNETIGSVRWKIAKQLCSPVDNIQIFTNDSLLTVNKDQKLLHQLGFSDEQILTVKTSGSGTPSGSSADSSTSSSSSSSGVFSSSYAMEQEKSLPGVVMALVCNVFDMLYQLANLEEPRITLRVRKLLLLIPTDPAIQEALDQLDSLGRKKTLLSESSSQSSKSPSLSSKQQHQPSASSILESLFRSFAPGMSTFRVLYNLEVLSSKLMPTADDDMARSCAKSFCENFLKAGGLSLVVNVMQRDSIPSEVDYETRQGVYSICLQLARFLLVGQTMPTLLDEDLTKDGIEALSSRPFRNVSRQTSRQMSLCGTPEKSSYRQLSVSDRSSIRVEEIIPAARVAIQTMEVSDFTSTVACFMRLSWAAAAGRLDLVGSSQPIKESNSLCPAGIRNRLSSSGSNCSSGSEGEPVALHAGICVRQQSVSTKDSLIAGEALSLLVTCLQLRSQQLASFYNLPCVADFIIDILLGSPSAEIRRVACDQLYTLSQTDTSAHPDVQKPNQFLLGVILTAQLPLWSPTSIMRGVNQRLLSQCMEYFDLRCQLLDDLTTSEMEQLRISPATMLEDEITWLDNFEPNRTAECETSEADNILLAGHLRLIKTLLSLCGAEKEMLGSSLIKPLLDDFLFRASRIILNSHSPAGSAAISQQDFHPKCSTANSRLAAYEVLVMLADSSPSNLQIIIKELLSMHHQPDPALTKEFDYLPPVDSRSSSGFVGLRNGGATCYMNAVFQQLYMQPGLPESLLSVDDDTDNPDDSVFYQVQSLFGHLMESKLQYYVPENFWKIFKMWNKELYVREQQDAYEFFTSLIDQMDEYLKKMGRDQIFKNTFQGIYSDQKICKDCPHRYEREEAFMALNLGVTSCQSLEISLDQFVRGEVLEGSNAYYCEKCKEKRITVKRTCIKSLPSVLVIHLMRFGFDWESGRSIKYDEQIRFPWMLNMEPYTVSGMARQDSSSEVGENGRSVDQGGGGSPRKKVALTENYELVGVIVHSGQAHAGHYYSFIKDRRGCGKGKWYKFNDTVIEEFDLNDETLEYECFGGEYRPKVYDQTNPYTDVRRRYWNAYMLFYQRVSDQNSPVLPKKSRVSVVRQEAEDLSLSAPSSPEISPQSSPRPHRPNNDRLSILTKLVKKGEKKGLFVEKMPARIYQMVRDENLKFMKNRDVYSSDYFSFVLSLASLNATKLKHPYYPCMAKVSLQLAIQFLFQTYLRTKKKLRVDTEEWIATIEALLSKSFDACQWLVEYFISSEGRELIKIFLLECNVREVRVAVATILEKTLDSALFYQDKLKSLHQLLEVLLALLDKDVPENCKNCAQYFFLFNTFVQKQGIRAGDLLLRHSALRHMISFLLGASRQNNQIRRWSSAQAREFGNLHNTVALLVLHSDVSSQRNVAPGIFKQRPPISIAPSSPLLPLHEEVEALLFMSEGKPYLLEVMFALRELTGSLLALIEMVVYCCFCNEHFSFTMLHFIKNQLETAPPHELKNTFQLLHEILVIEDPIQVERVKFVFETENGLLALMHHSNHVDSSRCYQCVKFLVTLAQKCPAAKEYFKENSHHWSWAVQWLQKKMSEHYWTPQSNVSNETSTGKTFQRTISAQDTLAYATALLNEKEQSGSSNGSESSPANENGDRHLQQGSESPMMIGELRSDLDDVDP
# Summary of the method: as §1
# USP25 = molecular target: T2, USP25 (UniProt Q9UHP3)
# T2 sequence (whole entry): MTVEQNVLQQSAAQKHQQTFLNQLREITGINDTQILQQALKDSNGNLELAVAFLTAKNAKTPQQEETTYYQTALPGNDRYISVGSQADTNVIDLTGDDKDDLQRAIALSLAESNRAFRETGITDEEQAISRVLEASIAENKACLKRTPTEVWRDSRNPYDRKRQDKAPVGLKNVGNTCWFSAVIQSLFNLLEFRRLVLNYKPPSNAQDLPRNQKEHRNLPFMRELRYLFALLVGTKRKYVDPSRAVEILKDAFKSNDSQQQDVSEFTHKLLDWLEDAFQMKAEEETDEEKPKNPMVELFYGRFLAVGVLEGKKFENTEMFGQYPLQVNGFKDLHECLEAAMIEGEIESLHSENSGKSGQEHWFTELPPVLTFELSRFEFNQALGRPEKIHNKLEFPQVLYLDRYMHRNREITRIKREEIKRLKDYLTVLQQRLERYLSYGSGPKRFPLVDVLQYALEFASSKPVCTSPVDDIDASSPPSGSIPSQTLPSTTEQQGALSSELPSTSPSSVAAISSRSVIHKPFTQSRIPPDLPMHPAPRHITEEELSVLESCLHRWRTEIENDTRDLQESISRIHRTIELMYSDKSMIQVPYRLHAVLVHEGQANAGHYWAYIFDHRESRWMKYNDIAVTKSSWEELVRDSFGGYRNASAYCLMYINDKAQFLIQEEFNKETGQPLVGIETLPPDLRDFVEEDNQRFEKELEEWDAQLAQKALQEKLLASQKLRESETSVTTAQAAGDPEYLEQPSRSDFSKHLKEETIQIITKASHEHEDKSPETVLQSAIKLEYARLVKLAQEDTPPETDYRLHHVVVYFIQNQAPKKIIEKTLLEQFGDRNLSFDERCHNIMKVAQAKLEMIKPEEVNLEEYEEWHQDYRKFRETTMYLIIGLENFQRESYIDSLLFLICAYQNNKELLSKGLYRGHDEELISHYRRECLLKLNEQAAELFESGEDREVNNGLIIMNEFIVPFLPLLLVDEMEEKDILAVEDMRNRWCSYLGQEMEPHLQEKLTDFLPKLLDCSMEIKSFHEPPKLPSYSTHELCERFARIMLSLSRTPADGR
# Summary of the method: as §1
# USP28 = molecular target: T3, USP28 (UniProt Q96RU2)
# T3 sequence (whole entry): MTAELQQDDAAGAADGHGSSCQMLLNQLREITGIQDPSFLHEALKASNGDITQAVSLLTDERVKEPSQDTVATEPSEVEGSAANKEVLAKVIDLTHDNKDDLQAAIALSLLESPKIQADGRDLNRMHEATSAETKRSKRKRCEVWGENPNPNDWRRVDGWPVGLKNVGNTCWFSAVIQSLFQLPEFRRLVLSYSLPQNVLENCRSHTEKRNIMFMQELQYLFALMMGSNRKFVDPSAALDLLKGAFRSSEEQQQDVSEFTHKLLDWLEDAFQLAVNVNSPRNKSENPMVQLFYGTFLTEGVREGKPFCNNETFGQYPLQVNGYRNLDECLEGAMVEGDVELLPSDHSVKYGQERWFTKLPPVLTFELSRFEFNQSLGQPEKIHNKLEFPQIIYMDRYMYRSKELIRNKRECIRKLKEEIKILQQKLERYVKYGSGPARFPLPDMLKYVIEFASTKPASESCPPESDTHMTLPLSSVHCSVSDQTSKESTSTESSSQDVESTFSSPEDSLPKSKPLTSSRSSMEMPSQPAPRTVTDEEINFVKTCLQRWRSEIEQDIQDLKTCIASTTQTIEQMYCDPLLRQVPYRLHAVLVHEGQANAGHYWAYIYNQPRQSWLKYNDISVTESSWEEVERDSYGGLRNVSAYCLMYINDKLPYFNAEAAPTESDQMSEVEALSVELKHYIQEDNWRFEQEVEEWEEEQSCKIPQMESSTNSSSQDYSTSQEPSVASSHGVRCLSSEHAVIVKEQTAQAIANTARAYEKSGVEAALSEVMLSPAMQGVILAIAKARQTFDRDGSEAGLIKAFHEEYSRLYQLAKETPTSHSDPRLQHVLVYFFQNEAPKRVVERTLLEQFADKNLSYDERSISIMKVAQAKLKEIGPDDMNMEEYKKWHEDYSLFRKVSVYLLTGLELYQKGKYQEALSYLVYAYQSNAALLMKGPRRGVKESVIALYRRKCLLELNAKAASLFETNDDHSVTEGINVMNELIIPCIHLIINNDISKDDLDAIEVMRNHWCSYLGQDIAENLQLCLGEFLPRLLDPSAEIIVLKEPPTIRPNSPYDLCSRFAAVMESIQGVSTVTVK
# Summary of the method: as §1
smiles,measurement,setting,value
Cc1ccccc1CN(C)C(=O)CCl,log2 ratio of Biotin-Ahx-Ub-VS probe labelling,USP16,-0.62
same,log2 ratio of Biotin-Ahx-Ub-VS probe labelling,USP19,-0.829
same,log2 ratio of Biotin-Ahx-Ub-VS probe labelling,USP24,-1.38 (active)
same,log2 ratio of Biotin-Ahx-Ub-VS probe labelling,USP25,-1.03 (active)
same,log2 ratio of Biotin-Ahx-Ub-VS probe labelling,USP28,-1.35 (active)
